SMILES strings stand for the structures. The campaign covered roughly 59,000 compounds. About 6,500 (11%) were called active. About 15% were inconclusive and are not listed. The sample holds actives, similar compounds and a random draw of the others, so the mix is not that of the screen. Rule as the data show it: active = max dye-equivalent concentration above about 10 nM; inconclusive = mostly about 1.1 nM to 9.6 nM; inactive = weaker than that.

This assay is described as follows: qHTS Assay for Spectroscopic Profiling in A350 Spectral Region. To be noted: Compound autofluorescence, 340/450 nm, Alexa 350 dye-equivalents; hits give high values. An excerpt: NIH Molecular Libraries Screening Centers Network [MLSCN]
NIH Chemical Genomics Center [NCGC]
Occasionally, the artifactual effect may originate from the compounds own spectral or other biophysical properties which generally tend to track its assay concentration. Pre-screening/profiling the library with respect to the compounds spectral properties should help one exclude false positives early on. While the most informative fluorescent profiling data set is obtained by performing a full excitation and emission scan of each well by using a monochromator-based plate reader, such an approach is practical only on a very limited scale as scanning each well requires long time. An alternative approach, applied here, is to perform plate reader scans using selected excitation and emission wavelength pairs to generate a multidimensional relational database that correlates compound concentration and the respective relative fluorescence intensity at a given wavelength set. A standard curve of Alexa 350 (A 350) present on each plate as six-point concentration series, was used to compute a normalized fluorescence response, termed dye-equivalent concentration, for each compound at each concentration.
NCGC Assay Protocol Summary:
100 mM Tris buffer, pH 8.0
The wells in columns 1 through 4 of a Kalypsys polypropylene 1536-well compound plate were filled with standard solutions of fluorophore corresponding to the spectral region of interest. Solutions of A 350 were placed in the following wells: I1, J1: 3 mM, I2, J2: 300 uM, I3, J3: 30 uM, I4, J4: zero (DMSO), K1, L1: 3 uM, K2, L2: […], K3, L3: 300 nM, K4, L4: zero (DMSO).
Six uL of buffer were dispensed to 1536-well Greiner black plates. Compounds and dye standards (23 nL) were transferred via Kalypsys PinTool. The plates were incubated for 15 min at room temperature, and then read on ViewLux (Perkin-Elmer) High-throughput CCD imager using 340 nm and 450 nm excitation and emission filter set.
Keywords: NIH Roadmap, MLSCN, MLI, MLSMR, qHTS, NCGC, A350, A-350, Fluorescent Profiling.
Consider `O=C(Cn1c(-c2ccccn2)nc2ccccc21)NCCN1CCOCC1`, for which the max dye-equivalent concentration result is “inactive”.
For `COc1ccc(Cl)cc1NC(=O)C1CC(=O)N(c2ccc(F)cc2)C1` (stereo unspecified) the value was “inactive”.
For `NC(=O)CSC1=Nc2ccccc2C2=NC(CCC(=O)NCc3ccc(F)cc3)C(=O)N12` (stereo unspecified) the value was 420 nM (active).
As for `Cc1ccc2c(NC(=O)C3CC3)cccc2n1`, the max dye-equivalent concentration result is “inactive”.
The entry for `CCOC(=O)N1CCN(Cc2oc(CO)cc(=O)c2O)CC1` is “inactive”; for `COC(=O)c1ccc(NC(=O)CSc2nnc(CNc3ccc(OC)cc3)n2C)cc1` it is “inactive”; for `CCOC(=O)CN(C(=O)CN1CCOCC1)c1ccc(Br)cc1` it is “inactive”.
For `COCCn1c(=O)c(-c2cccs2)nc2cncnc21` the value was 89 nM (active).
The entry for `O=c1[nH]c(-c2cccs2)nc2ccccc12` is “inactive”.
As to `O=C(c1ccccc1)c1cccn1CC(=O)N1CCN(c2ccc(F)cc2)CC1`, the max dye-equivalent concentration result is “inactive”.
For `COC(=O)c1[nH]c2ccccc2c1NS(=O)(=O)c1ccc(OC)cc1OC` the value was “inactive”; for `Cc1ccc2cc3cc(C(=O)N4CCCCCC4)oc3nc2c1`, 11 nM (active); for `c1cc(-n2cnnn2)ccc1NC1=NCCC1`, “inactive”.
The entry for `CC(=O)Nc1ccc(NS(=O)(=O)c2cc(C)sc2C)cc1` is “inactive”.
The entry for `COCCOC(=O)C1=C(C)Nc2nc(C)nn2C1c1ccccc1` (stereo unspecified) is “inactive”; for `Cc1c(C(=O)OCC(=O)N(CCC#N)c2ccccc2)oc2c1ccc1ccccc12` it is 14 nM (active); for `Cc1ccc2c(c1)c1ncnc(N3CCc4ccccc4C3)c1n2C` it is 140 nM (active).
Regarding `c1coc(CNc2ncnc3ccccc23)c1`, the max dye-equivalent concentration entry was “inactive”.
With `Cc1ccccc1CSc1nnc(-c2ccccn2)n1N`, the max dye-equivalent concentration entry is “inactive”.
The entry for `CN(C(=O)COc1nnc(-c2cccs2)c(-c2cccs2)n1)c1ccccc1` is “inactive”; for `COc1ccc2nc(NC3=NCN(CC4CCCO4)CN3)nc(C)c2c1` (stereo unspecified) it is 82 nM (active).
The entry for `C=CCNc1nnc(C)c2ccccc12` is “inactive”.
For `CCOc1cccc(NC(=O)CC#N)c1` the value was “inactive”.
On to `Cc1cc(C)c(C#N)c(SCc2ccc3c(c2)OCO3)n1`, for which the max dye-equivalent concentration result was “inactive”.
As to `CCCOP(=O)(c1ccc(N(C)C)cc1)C(O)c1cc(OC)c(OC)c(OC)c1` (stereo unspecified), the max dye-equivalent concentration entry is “inactive”.
The figure for `CC(C)Cn1c(N)c(C(=O)NCc2cccs2)c2nc3ccccc3nc21` is 350 nM (active); for `Cc1ccc(Oc2nc3ccccc3n3c(C)nnc23)cc1` it is “inactive”.
Regarding `COc1ccc(S(=O)(=O)N2CCCC2)c(C)c1C`, the max dye-equivalent concentration result was “inactive”.
Consider `C#CCNc1nc(C(C)C)nc2c1nnn2Cc1ccccc1F`, for which the max dye-equivalent concentration result was “inactive”.
The entry for `CSCC[C@H](NC(=O)NCc1cccs1)C(=O)O` is “inactive”; for `O=S(=O)(NCCOc1cccc2cccnc12)c1ccc(F)cc1` it is “inactive”; for `Cc1cc(NC(=O)c2cc(-c3cccs3)on2)nn1Cc1ccc(Cl)cc1` it is “inactive”.
As for `C=CCN(c1ccc(C(N)=O)cc1)S(C)(=O)=O`, the max dye-equivalent concentration result was “inactive”.
On to `CC(C)Cc1ccc(S(=O)(=O)N2CCN(C(=O)c3ccco3)CC2)cc1`, for which the max dye-equivalent concentration entry is “inactive”.
The entry for `COc1ccc(N2C(=O)CCC(C(=O)N(C)C3CCCCC3)C2c2ccc(OC)c(OC)c2)cc1` (stereo unspecified) is “inactive”; for `Cc1nnc(SCC(=O)NCc2cccs2)[nH]c1=O` it is “inactive”; for `O=C(OCC(=O)N1CCCC1)c1ccco1` it is “inactive”.
The entry for `Cn1c(NC(=O)c2ccco2)c(-c2ccccc2Cl)c(=O)c2ccccc21` is “inactive”; for `CN(C)c1ccnc2sc3c(=O)n(Cc4ccccc4)cnc3c12` it is 32 nM (active); for `O=C(CC1CCCCC1)Nc1c2c(nn1-c1ccc(F)cc1)CS(=O)(=O)C2` it is “inactive”.
The figure for `COc1ccc(-n2c(SCC(=O)NCc3cccs3)nnc2-c2ccoc2C)cc1` is 27 nM (active).
Regarding `Cc1nn2c3cc(N4CCOCC4)ccc3nc2c2ccccc12`, the max dye-equivalent concentration entry was “inactive”.
The entry for `Cc1cc(NC(=O)Cn2nc(C(F)(F)F)c3c2CCCC3)no1` is “inactive”.
As for `Cn1c(COc2ccc(Cl)cc2)nc2ccccc2c1=O`, the max dye-equivalent concentration result is “inactive”.
The entry for `CCOc1ccccc1-n1c(SCC(=O)N2CCCC2)nnc1-c1ccoc1C` is “inactive”.
For `COc1ccc(N2CCN(C3CC(=O)N(c4ccc5c(c4)OCCO5)C3=O)CC2)cc1` (stereo unspecified) the value was “inactive”; for `O=C(CN1CCN(S(=O)(=O)/C=C/c2ccccc2)CC1)NC(=O)NCc1ccco1`, “inactive”.
Consider `O=C1CCCC2=C1C(c1cccs1)n1nc(SCc3ccccc3)nc1N2` (stereo unspecified), for which the max dye-equivalent concentration is 110 nM (active).
`CC(C)C(c1nnnn1CCc1ccccc1)N1CCN(C(=O)c2ccco2)CC1` (stereo unspecified): the max dye-equivalent concentration entry was “inactive”.
For `CC(Sc1nc2ccccc2c(=O)n1Cc1ccco1)C(=O)c1ccccc1` (stereo unspecified) the value was “inactive”; for `C=CCn1c(N)c(C(=O)OCC(C)C)c2nc3ccccc3nc21`, 4500 nM (active).
For `Cc1ccnc(N2CCCC(C(=O)Nc3cc(F)ccc3C)C2)n1` (stereo unspecified) the value was “inactive”.
`CCOC(=O)CSc1nnc(-c2ccncc2)o1`: the max dye-equivalent concentration entry is “inactive”.
The entry for `Cc1ccccc1NC(=O)c1ccccc1` is “inactive”; for `Cc1ccnc(N2CCN(C(=O)CSc3nc4ccccc4nc3N3CCCCC3)CC2)c1` it is 28 nM (active).
For `Cn1c(=O)[nH]c(=O)c2c1nc(N(CCO)Cc1ccccc1)n2Cc1ccccc1Cl` the value was “inactive”.
For the compound `COc1cccc2cc(C(C)N(CCCN3CCOCC3)C(=O)Nc3ccc(Cl)cc3)oc12` (stereo unspecified), the max dye-equivalent concentration result is “inactive”.
The entry for `Cc1cc(-n2nc(C)cc2C)n2ncc(-c3ccccc3)c2n1` is “inactive”.
Consider `Cn1c(CCN2CCCCCC2)nc2cc(NC(=O)Nc3ccccc3)ccc21`, for which the max dye-equivalent concentration entry is “inactive”.
Consider `CSc1cccc(NC(=O)CSc2ccccc2)c1`, for which the max dye-equivalent concentration result is “inactive”.
With `Cc1cc(C)c2c(n1)nn1c(N3CCN(c4cccc(Cl)c4)CC3)cc(C)nc21`, the max dye-equivalent concentration is 110 nM (active).
For `Cc1ccccc1-c1nnn(CC(=O)c2ccc(S(=O)(=O)N3CCCC3)cc2)n1` the value was “inactive”; for `NCC(=O)[C@@H](O)[C@H](O)[C@H](O)CO`, “inactive”.
The entry for `COC(=O)c1ccc(N(CC(=O)NC2CCCC2)C(=O)CNC(=O)c2ccco2)cc1` is “inactive”; for `CCOC(=O)CCc1c(C)c(C#N)c2[nH]c3ccccc3n2c1=O` it is 5400 nM (active).
The entry for `Cc1ccc(CNC(=O)C2CCCN(S(C)(=O)=O)C2)cc1` (stereo unspecified) is “inactive”; for `Cc1ccc(C)c(NC(=O)C2CCCN2C(=O)OC(C)(C)C)c1` (stereo unspecified) it is “inactive”; for `CC1(C)Cc2ccccc2-c2nnc(-c3cccc(O)c3)n21` it is “inactive”.
Take `COC(=O)N1CCC2(CCCN(Cc3ccccc3OC)C2)CC1`: the max dye-equivalent concentration result was “inactive”.
The figure for `CC(C)CCNc1nc(N2CCCC2)c2c(c1C#N)CCN(C)C2` is 33 nM (active); for `Oc1ccccc1CNCc1ccccc1O` it is “inactive”; for `CCOC(=O)c1cc2n(c1N)-c1ccccc1C2=O` it is “inactive”.
For `O=C(COc1ccc(F)cc1)N(CC1=CCS(=O)(=O)C1)c1ccccc1` the value was “inactive”; for `COc1ccccc1CNc1ncncc1-c1cccc(NS(C)(=O)=O)c1`, “inactive”.
As for `CC(C)NC(=O)CCCn1c(=S)[nH]c2cc3c(cc2c1=O)OCO3`, the max dye-equivalent concentration entry is “inactive”.
For `COc1cccc(-c2nc(S(=O)(=O)c3ccccc3)c(N3CCOCC3)o2)c1` the value was “inactive”; for `CCOc1cccc(NC(=O)C2CCCN(S(=O)(=O)c3ccc(OC)cc3)C2)c1` (stereo unspecified), “inactive”; for `O=C1NC(=O)[C@@](Cc2ccccc2)(c2cccnc2)N1`, “inactive”.
For `Cn1c(/C(C#N)=C2/CCCCCN2)nc2ccccc21` the value was 23 nM (active).
Turning to `CCOc1ccc(CN(Cc2ccco2)C(c2cccs2)c2nnnn2C(C)(C)C)cc1` (stereo unspecified), the max dye-equivalent concentration result was “inactive”.
In the case of `N#Cc1cccc(-c2ccc3ncnc(NCc4cccs4)c3c2)c1`, the max dye-equivalent concentration result is “inactive”.
For `CC(C)(C)c1ccc(C(=O)CSc2ncn[nH]2)cc1` the value was “inactive”; for `CN1C(=O)c2ccc(NC(=O)C3CCCCC3)cc2C1=O`, 320 nM (active).
The entry for `CC1=C(C(=O)OC2CCCCC2)C(c2cccnc2)n2ncnc2N1` (stereo unspecified) is “inactive”; for `O=C(O)CCC(=O)Nc1ccc(N2CCOCC2)cc1` it is “inactive”.
For `O=C(NC1CCCCC1)c1ccc2c(=O)n(CC3CCCO3)c(=O)[nH]c2c1` (stereo unspecified) the value was 15 nM (active); for `O=C(Nc1ccc(-c2nnc(-c3ccccc3)o2)cc1)C1CCCO1` (stereo unspecified), “inactive”.
As to `CC(=O)/C(C)=N\O`, the max dye-equivalent concentration entry is “inactive”.
The entry for `Cc1nc2cnc(Oc3cccc(Cl)c3)nc2n(C2CC2)c1=O` is “inactive”; for `O=C(CCn1c(=S)[nH]c2ccccc2c1=O)NCCCN1CCCC1=O` it is “inactive”.
Turning to `CN1CCN(c2nc3c(c(=O)[nH]c(=O)n3C)n2Cc2cccc3ccccc23)CC1`, the max dye-equivalent concentration entry is “inactive”.
For `C=C(C)c1cccc(C(C)(C)NC(=O)N2CCN(c3ncccn3)CC2)c1` the value was “inactive”; for `CCNC(=O)CCc1nc(-c2ccc(C(C)(C)C)cc2)no1`, “inactive”.
For `COc1ccc(NC(=O)N2CC3(CCN(C(C)=O)CC3)C2)cc1` the value was “inactive”; for `CCCc1cc(=O)oc2c(C)c(O)c(CN3CCCCC3)cc12`, 8800 nM (active); for `CCOC(=O)c1cc2sccc2n1Cc1ccc(C#N)cc1`, “inactive”.
The entry for `CCn1c(SCC(=O)NCC2CCCO2)nc2cc(S(=O)(=O)N3CCCCC3)ccc21` (stereo unspecified) is “inactive”; for `CC(C)c1cc(CN(C)C)c(O)c(C(C)(C)C)c1` it is “inactive”; for `COc1ccc(C(=O)n2nc(-c3ccc(Cl)cc3)nc2N)cc1OC` it is “inactive”.
On to `CC(C)c1nc2oc3c(N4CCN(C)CC4)ncnc3c2c2c1CCC2`, for which the max dye-equivalent concentration result was “inactive”.
The figure for `O=C1c2cccc3cccc(c23)N1CN1CCN(c2ccccn2)CC1` is 16 nM (active).
The entry for `CCOC(=O)N1CCN(C(=O)C2CCN(S(C)(=O)=O)CC2)CC1` is “inactive”; for `Cc1cccc(Cn2c(N3CCN(c4ccccc4)CC3)nc3c2c(=O)n(C)c(=O)n3C)c1` it is “inactive”; for `Cc1cnc(NC(=O)CSc2nnc(-c3ccccc3)n2Cc2ccccc2)s1` it is “inactive”.
As to `COC(=O)c1cn(CC(=O)NCc2cccs2)c2ccccc12`, the max dye-equivalent concentration result is “inactive”.
The entry for `CC1CCCC(NC(=O)CSc2nccn2C)C1C` (stereo unspecified) is “inactive”; for `CCCN1CC=C2C(C#N)=C(N)C(C#N)(C#N)C(c3cc(OC)ccc3OC)C2C1` (stereo unspecified) it is 110 nM (active); for `Cc1cc(C)n2nc(C(=O)Oc3ccc4c(c3)OCO4)nc2n1` it is “inactive”.
For `O=C(CN1C(=O)CCS(=O)(=O)c2ccccc21)NCc1ccc(F)cc1` the value was “inactive”; for `CCCn1c(=O)c2[nH]c(-c3ccc(OCC(=O)NCCN)cc3)nc2n(CCC)c1=O`, “inactive”.
The figure for `COc1ccc(S(=O)(=O)N2CCN(C(=O)c3cccs3)CC2)cc1OC` is 3700 nM (active).

Source of the values: PubChem BioAssay AID590 (National Center for Advancing Translational Sciences (NCATS), 2007).
